According to PubChem BioAssay:
Active and inactive are the calls of the source.

Experiments:
[1] = E. coli DRC41 culture turbidity changes, primary screen, E. coli filamentation inducer project, strain DRC41, OD650, 48 h (AID 1152);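 note: E. coli MC1000 strain DRC41 lacking acrAB efflux pump and sulA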; details: E. coli DRC41 (acrAB sulA), higher = more signal, called active from +8 up or from −8 down
[2] = small-molecule binders of probe aLefty1, primary screen, biochemical, small-molecule microarray, 635/667 nm fluorescence (AID 1153); details: higher = more signal;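 note: score merges spot fluorescence with signal-to-noise ratio from the scanned slide images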
[3] = PSAC antagonists in infected red cells, primary screen, cell-based, P. falciparum Indochina, OD700, 1 h (AID 1154); details: P. falciparum Indochina infected RBC osmotic lysis, higher = more signal, called active from +8 up or from −8 down
[4] = PSAC antagonists in infected red cells, primary screen, cell-based, P. falciparum Indochina, OD700, 2 h (AID 1155);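 note: lysis reports solute entry through the parasite surface anion channel PSAC; channel blockers reduce lysis of infected cells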; details: P. falciparum Indochina infected erythrocytes, osmotic lysis OD700; higher = more signal, called active from +8 up or from −8 down
[5] = osmotic lysis modulators in infected erythrocytes, primary screen, PSAC antagonist project, cell-based, P. falciparum Indochina, OD700, 3 h (AID 1156); details: higher = more signal, called active from +8 up or from −8 down
[6] = PSAC antagonists in infected red cells, primary screen, cell-based, P. falciparum Indochina, OD700, 18 h (AID 1157); details: P. falciparum Indochina infected erythrocytes, osmotic lysis OD700, 18 h; higher = more signal, called active from +8 up or from −8 down
[7] = modulators of S6 phosphorylation in cells, primary screen, cell-based, A549, cytoblot, luminescence, serum-stimulated (AID 1158); details: A549 phospho-S6 cytoblot, 5 h, higher = more signal;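 note: serum-stimulated A549 lung adenocarcinoma cells; signal is phosphorylated S6 detected by cytoblot immunostaining with HRP secondary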
[8] = molecular target: NADPH oxidase 2 (Homo sapiens) (UniProt P04839); experiment: NOX2-dependent H2O2 signal modulators, primary screen, NOX inhibitor project, cell-based, HEK293-NOX2, PMA-stimulated, Amplex Red fluorescence (AID 1159); details: 45 min, higher = more signal, called active from +8 up or from −8 down; note: test concentration not given here
Chain of NADPH oxidase 2 (Homo sapiens) (P04839 whole entry, looked up): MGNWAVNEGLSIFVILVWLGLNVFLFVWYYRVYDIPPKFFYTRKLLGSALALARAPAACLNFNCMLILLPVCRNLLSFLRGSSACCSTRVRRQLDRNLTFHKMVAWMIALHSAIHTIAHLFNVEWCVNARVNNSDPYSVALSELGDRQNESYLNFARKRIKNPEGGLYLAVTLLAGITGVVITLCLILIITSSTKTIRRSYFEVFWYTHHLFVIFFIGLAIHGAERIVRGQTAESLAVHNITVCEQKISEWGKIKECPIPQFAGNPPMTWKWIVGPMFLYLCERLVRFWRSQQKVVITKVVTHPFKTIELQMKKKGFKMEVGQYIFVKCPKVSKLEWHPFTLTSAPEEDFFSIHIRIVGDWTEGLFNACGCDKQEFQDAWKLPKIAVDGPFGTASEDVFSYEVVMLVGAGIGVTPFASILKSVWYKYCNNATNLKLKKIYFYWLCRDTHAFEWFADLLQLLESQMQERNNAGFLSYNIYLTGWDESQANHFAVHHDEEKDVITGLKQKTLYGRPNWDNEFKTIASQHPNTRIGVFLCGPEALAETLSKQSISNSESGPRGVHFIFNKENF

[9] = molecular target: NADPH oxidase 4 (Homo sapiens) (UniProt Q9NPH5); experiment: NOX4-dependent H2O2 signal modulators, primary screen, NOX inhibitor project, cell-based, HEK293-NOX4, tetracycline-induced, Amplex Red fluorescence (AID 1160); details: 45 min, higher = more signal, called active from +8 up or from −8 down
Chain of NADPH oxidase 4 (Homo sapiens) (Q9NPH5 whole entry, looked up): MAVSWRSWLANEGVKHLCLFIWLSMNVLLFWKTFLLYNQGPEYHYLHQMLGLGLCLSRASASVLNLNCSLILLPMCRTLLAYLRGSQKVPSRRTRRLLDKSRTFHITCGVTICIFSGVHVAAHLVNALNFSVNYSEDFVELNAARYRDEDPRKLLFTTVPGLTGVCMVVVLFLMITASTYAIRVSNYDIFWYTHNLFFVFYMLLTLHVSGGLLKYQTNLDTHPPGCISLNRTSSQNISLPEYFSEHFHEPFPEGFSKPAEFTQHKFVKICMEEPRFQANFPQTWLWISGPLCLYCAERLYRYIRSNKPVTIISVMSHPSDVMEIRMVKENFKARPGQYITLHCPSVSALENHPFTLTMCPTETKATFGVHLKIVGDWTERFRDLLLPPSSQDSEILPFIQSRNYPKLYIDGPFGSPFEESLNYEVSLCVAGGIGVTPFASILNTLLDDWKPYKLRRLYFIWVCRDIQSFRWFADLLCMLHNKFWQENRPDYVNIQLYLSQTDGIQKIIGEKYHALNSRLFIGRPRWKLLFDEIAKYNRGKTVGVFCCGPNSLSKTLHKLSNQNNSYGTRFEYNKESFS

[10] = molecular target: NADPH oxidase 5 (Homo sapiens) (UniProt Q96PH1); experiment: NOX5-dependent H2O2 signal modulators, primary screen, NOX inhibitor project, cell-based, HEK293-NOX5, Amplex Red fluorescence (AID 1161); details: HEK293-NOX5, ionomycin, 45 min, higher = more signal
Chain of NADPH oxidase 5 (Homo sapiens) (Q96PH1 whole entry, looked up): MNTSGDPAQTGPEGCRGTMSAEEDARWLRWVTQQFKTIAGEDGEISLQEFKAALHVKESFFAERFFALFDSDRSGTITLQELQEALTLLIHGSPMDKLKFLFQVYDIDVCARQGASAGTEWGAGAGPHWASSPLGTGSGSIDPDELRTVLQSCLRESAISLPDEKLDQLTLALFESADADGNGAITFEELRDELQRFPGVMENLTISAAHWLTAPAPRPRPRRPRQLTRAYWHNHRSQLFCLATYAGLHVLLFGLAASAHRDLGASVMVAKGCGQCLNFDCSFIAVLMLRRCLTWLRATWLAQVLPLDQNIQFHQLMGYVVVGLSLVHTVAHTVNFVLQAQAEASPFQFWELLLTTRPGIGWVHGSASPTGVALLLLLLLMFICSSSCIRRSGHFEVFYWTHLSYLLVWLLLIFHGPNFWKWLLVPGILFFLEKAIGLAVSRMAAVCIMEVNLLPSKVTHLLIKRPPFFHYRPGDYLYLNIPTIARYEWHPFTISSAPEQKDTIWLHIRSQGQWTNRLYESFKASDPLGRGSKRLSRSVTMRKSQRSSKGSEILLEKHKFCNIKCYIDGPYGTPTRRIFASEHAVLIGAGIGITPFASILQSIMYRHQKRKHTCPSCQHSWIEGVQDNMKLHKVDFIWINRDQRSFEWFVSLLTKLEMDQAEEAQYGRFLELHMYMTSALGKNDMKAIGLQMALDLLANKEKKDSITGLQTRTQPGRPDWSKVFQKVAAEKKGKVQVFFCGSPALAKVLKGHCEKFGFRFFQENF

Structure (SMILES) | z-score [1] | composite z-score [2] | z-score [3] | z-score [4] | z-score [5] | z-score [6] | z-score [7] | z-score [8] | z-score [9] | z-score [10]
C=CC[C@@]1(C(=O)OC)N=C(c2ccc(OCCCO)cc2)O[C@@H]1c1ccccc1CN=[N+]=[N-] | 1.24 (inactive) | 0.0674 | 26.9 (active) | 18.7 (active) | -0.26 (inactive) | 3.48 (inactive) | 1.79 | -4.05 (inactive) | 0.419 (inactive) | -3.1
C=C(C(=O)CC[C@@H](OC(=O)c1cccnc1)c1ccc(OCCO)cc1)C(C)C | -1.07 (inactive) | 0.0043 | 3.66 (inactive) | 2.48 (inactive) | -6.06 (inactive) | 0.822 (inactive) | -0.917 | -4.23 (inactive) | -1.19 (inactive) | -1.6
O=C(CS)NCCCCCNC(=O)[C@H]1C[C@H]2C(=O)N[C@@H](Cc3ccccc3)C(=O)N2[C@H]1c1cccc(OCCO)c1 | 1.77 (inactive) | 0.373 | 3.03 (inactive) | 0.724 (inactive) | -2 (inactive) | 0.425 (inactive) | 0.9 | 1.69 (inactive) | 1.34 (inactive) | 0.687
O=C(NCC(F)(F)F)[C@@H]1c2ccccc2C(=O)N(Cc2ccccc2)[C@H]1c1ccc(CO)cc1 | 0.467 (inactive) | -0.147 | 0.878 (inactive) | -0.453 (inactive) | 0.239 (inactive) | -0.406 (inactive) | -0.325 | -0.489 (inactive) | 0.597 (inactive) | -0.601
CC(C)CNC(=O)[C@@]1(C)c2ccccc2C(=O)N(C(C)C)[C@H]1c1ccc(CO)cc1 | -0.144 (inactive) | 0.045 | 1.54 (inactive) | 0.344 (inactive) | 0.24 (inactive) | -0.0642 (inactive) | -0.53 | -0.93 (inactive) | 0.227 (inactive) | -0.85
CC(C)C(=C=CC[C@H](O)c1ccccc1OCCO)CCO | -0.42 (inactive) | -0.0576 | 2.08 (inactive) | -0.0743 (inactive) | -0.163 (inactive) | 0.013 (inactive) | -0.2 | -0.353 (inactive) | 0.323 (inactive) | -0.738
C=CCNC(=O)[C@H]1[C@@H]2C(=O)O[C@@H](c3ccccc3)[C@@H](c3ccccc3)N2[C@@H](c2ccc(OCCO)cc2)[C@]12C(=O)N(C(=O)OCCOC)c1ccc(C#CC3(O)CCCCCC3)cc12 | 0.838 (inactive) | 0.658 | 1.92 (inactive) | 0.742 (inactive) | 0.0102 (inactive) | 0.509 (inactive) | 0.0127 | 1.56 (inactive) | 0.972 (inactive) | 1.02
Cc1ccc(F)cc1S(=O)(=O)N[C@@H]1CCN(Cc2ccc(C(F)(F)F)cc2)C1 | -5.36 (inactive) | -0.152 | 4.85 (inactive) | 1.15 (inactive) | 0.129 (inactive) | 0.624 (inactive) | -0.147 | -0.344 (inactive) | -1.19 (inactive) | -2
CS(=O)(=O)CCOC(=O)C1=CC(c2ccc(CO)cc2)=CC(c2cccs2)N(Cc2cccc(OC(F)(F)F)c2)C=C1C(=O)OCCS(C)(=O)=O (stereo not given) | -2.86 (inactive) | 0.0575 | 14.8 (active) | 4.37 (inactive) | 0.869 (inactive) | 1.95 (inactive) | 0.158 | -2.07 (inactive) | -1.09 (inactive) | -2.37
CCOC1=C2C(c3ccc(C)cc3)N(S(=O)(=O)c3ccc(C)cc3)CC2n2c(=O)n(-c3ccccc3)c(=O)n2C1 (stereo not given) | -0.346 (inactive) | 0.175 | 1.08 (inactive) | 1.32 (inactive) | 0.458 (inactive) | 0.807 (inactive) | -0.0263 | 1.22 (inactive) | 0.965 (inactive) | 0.536
O=C1OCCC=C[C@H]2OC34C=CCN(CCN5CCOCC5)C(=O)[C@H]3N(CCO)C(=O)[C@@H]4C12 (stereo not given in full) | -0.392 (inactive) | -0.231 | 0.329 (inactive) | 0.392 (inactive) | 0.918 (inactive) | 0.551 (inactive) | 0.65 | 0.808 (inactive) | 0.49 (inactive) | 0.0715
O=C1OCCC/C=C\[C@H]2OC34C=CCN(Cn5nnc6ccccc65)C(=O)[C@H]3N(CCCO)C(=O)[C@@H]4C12 (stereo not given in full) | 0.0048 (inactive) | 0.123 | 1.16 (inactive) | 0.614 (inactive) | -0.443 (inactive) | 0.261 (inactive) | 1.16 | 0.821 (inactive) | 0.689 (inactive) | 2.02
O=C1C2C=CC(C(O)CCc3ccccc3)N(Nc3ccccc3)C2C(=O)N1c1ccccc1 (stereo not given) | -1.7 (inactive) | 0.767 | 1.9 (inactive) | 1.32 (inactive) | 0.624 (inactive) | 1.42 (inactive) | -1.06 | -1.26 (inactive) | -5.33 (inactive) | -1.45
O=C1OCCC=C[C@H]2OC34C=CCN(c5ccc6ccccc6c5)C(=O)[C@H]3N(CCCCCCO)C(=O)[C@@H]4C12 (stereo not given in full) | 0.901 (inactive) | -0.0536 | 0.856 (inactive) | 0.712 (inactive) | 0.738 (inactive) | 0.426 (inactive) | 1.08 | 1.42 (inactive) | 0.441 (inactive) | 2.68
COCCOC(=O)N1C(=O)[C@@]2(c3cc(C#CC4(O)CCCCCC4)ccc31)[C@H](c1ccc(O)cc1)N1[C@H](c3ccccc3)[C@H](c3ccccc3)OC(=O)[C@H]1[C@@H]2C(=O)N1CCc2cc(OC)c(OC)cc2C1 | 1.23 (inactive) | -0.0099 | -0.0535 (inactive) | 0.49 (inactive) | 0.44 (inactive) | 0.286 (inactive) | 0.0108 | -0.0758 (inactive) | 0.139 (inactive) | 0.979
C=CCC(OC(C)=O)[C@@H]1[C@@H](N(Cc2ccc(-c3cccc(C(F)(F)F)c3)o2)C(=O)c2ccc(C)cc2)c2cc(OCCCO)ccc2N1C(=O)c1ccc2ccccc2n1 (stereo not given in full) | 1.55 (inactive) | 0.235 | 1.97 (inactive) | 0.435 (inactive) | -0.225 (inactive) | 0.0644 (inactive) | -0.218 | -0.0312 (inactive) | 0.95 (inactive) | 2.06
C=CCOC(=O)[C@@H]1[C@H]2C(=O)O[C@H](c3ccccc3)[C@H](c3ccccc3)N2[C@H](c2ccc(OCCOC(=O)[C@H]3C[C@H]4C(=O)N[C@@H](CCCC[N+](C)(C)C)C(=O)N4[C@H]3c3cccc(OCCO)c3)cc2)[C@@]12C(=O)Nc1ccc(I)cc12 | -0.398 (inactive) | 0.173 | 7.62 (inactive) | 2.35 (inactive) | 1.59 (inactive) | 1.28 (inactive) | 0.0621 | 1.68 (inactive) | 0.615 (inactive) | 1.33
COC(=O)[C@@]1(Cc2ccc(OC)cc2)[C@H]2c3cc(C(=O)N4CCCC4)n(C[C@H](O)CO)c3C[C@H]2CN1C(=O)c1ccccc1 | -0.599 (inactive) | 0.132 | 1.24 (inactive) | -0.478 (inactive) | 0.425 (inactive) | 0.201 (inactive) | 0.245 | 0.4 (inactive) | 0.18 (inactive) | -3.78
CCCC[C@@H]1C[C@H]1[C@@H](NC(=O)c1ccccc1)c1ccccc1 | -1.39 (inactive) | 1.43 | 0.713 (inactive) | 0.803 (inactive) | 0.13 (inactive) | 0.888 (inactive) | -0.943 | -0.289 (inactive) | -1.21 (inactive) | 1.98
O=S(=O)(NCCCO)c1ccc(Br)cc1 | 0.949 (inactive) | 0.103 | 0.168 (inactive) | -0.852 (inactive) | -1.21 (inactive) | -1.71 (inactive) | 0.679 | -1.2 (inactive) | -0.0431 (inactive) | 0.102
O=C1C[C@@](C(=O)O)(c2ccc([N+](=O)[O-])cc2)[C@@H](c2ccc(CO)cc2I)N1CC12CC3CC(CC(C3)C1)C2 | -0.455 (inactive) | 0.271 | 27.4 (active) | 22.3 (active) | 3.79 (inactive) | 2.73 (inactive) | -0.429 | 1.11 (inactive) | -0.681 (inactive) | 1.72
O=C1OCCC/C=C\[C@H]2OC34C=CCN(CCN5CCOCC5)C(=O)[C@H]3N(CCO)C(=O)[C@@H]4C12 (stereo not given in full) | 0.216 (inactive) | -0.231 | 0.588 (inactive) | 0.921 (inactive) | 0.723 (inactive) | 0.382 (inactive) | -0.364 | 0.61 (inactive) | -0.342 (inactive) | 0.494
COC(=O)[C@@]1(Cc2ccc(F)cc2)[C@H]2c3cc(C(=O)N(C)C)n(CCc4c[nH]c5ccc(OC)cc45)c3C[C@H]2CN1C(=O)c1ccccc1 | -1.77 (inactive) | 0.441 | 6.52 (inactive) | 0.1 (inactive) | 1.24 (inactive) | -0.975 (inactive) | 1.87 | -3.45 (inactive) | -3.18 (inactive) | -5.53
C=CCC(OC(C)=O)[C@@H]1[C@@H](N(Cc2ccc(-c3ccccc3)cc2)C(=O)c2ccc(C)cc2)c2cc(OCCCO)ccc2N1C(=O)c1ccc2ccccc2n1 (stereo not given in full) | 2.95 (inactive) | 0.175 | 0.225 (inactive) | -0.883 (inactive) | -1.19 (inactive) | -1.06 (inactive) | 1.56 | -0.0121 (inactive) | 0.729 (inactive) | 1.92
[N-]=[N+]=NCc1ccccc1C[C@]1(C(=O)NCc2ccccc2)COC(c2ccc(OCCCO)cc2)=N1 | 0.104 (inactive) | -0.373 | 28.9 (active) | 24.6 (active) | 4.42 (inactive) | 2.78 (inactive) | -0.153 | -2.28 (inactive) | -0.958 (inactive) | -1.81
C/C=C/[C@H](CCn1cc([C@H](O)c2ccccc2)nn1)[Si](C)(C)c1ccc(OC)cc1 | -0.356 (inactive) | 0.0038 | 5.6 (inactive) | 0.755 (inactive) | 0.39 (inactive) | 0.13 (inactive) | 0.293 | 0.576 (inactive) | -0.0887 (inactive) | -2.11
